# In PMC7862700, “An all-to-all approach to the identification of sequence-specific readers for epigenetic DNA modifications on cytosine”:
# Experiments:
# Experiment in all cases: DAPPL (digital affinity profiling via proximity ligation, sequencing); 10 mM Tris-HCl pH 7.5, 50 mM NaCl, 1 mM DTT, 4% glycerol, room temperature, 30 min; GST-TFs on glutathione beads, 16-mer random dsDNA library, 0.1% formaldehyde crosslink after washing; high values mean tight binding
# FEV = biological target: T1, FEV (Homo sapiens, UniProt Q99581 1-238); settings: protein: recombinant; tags: N-terminal GST; dsDNA, one strand shown
# T1 sequence: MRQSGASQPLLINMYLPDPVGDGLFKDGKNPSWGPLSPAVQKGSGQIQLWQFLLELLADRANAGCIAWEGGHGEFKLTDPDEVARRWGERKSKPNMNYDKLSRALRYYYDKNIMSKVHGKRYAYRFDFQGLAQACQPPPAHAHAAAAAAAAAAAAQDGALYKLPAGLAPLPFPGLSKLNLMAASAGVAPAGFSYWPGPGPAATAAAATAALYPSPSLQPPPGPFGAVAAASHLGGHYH
# Summary of the method: (§1)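 A tag-only sample was pooled with DNA-barcoded human transcription factors that had been expressed in yeast as GST fusions and captured on glutathione beads. The pools were incubated for 30 min at room temperature with 200 nmole of a random double-stranded 16-mer DNA library in Tris/NaCl/DTT/glycerol buffer, then washed, crosslinked with 0.1% formaldehyde, proximity-ligated (BsaI/T4 ligase, 1 h, 37 °C), PCR-amplified and sequenced on an Illumina NextSeq500. Binding signal is each hexamer's read frequency for a factor divided by its frequency for the tag-only sample.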
# ETV5 = ETV5 (Homo sapiens, UniProt P41161 1-510); settings: protein: recombinant; tags: N-terminal GST; dsDNA, one strand shown
# Chain of ETV5 (P41161 whole entry): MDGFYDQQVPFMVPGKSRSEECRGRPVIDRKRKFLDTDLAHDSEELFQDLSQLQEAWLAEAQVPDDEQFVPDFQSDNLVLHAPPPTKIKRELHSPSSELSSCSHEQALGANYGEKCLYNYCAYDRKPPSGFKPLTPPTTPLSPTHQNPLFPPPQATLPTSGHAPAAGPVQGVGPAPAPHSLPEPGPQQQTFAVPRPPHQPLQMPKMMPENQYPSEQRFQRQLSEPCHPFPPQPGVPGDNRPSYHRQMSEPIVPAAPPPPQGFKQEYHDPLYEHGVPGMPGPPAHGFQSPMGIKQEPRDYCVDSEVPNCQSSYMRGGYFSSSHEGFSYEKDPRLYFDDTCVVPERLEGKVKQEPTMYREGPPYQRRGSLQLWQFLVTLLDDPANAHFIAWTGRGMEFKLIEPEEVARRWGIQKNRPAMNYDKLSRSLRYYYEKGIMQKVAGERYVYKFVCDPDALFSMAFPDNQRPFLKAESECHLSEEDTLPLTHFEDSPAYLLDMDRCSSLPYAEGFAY
# Summary of the method: as §1
# HSF1 = HSF1 (Homo sapiens, UniProt Q00613 1-529); settings: protein: recombinant; tags: N-terminal GST; chain copies: 3; dsDNA, one strand shown
# Chain of HSF1 (Q00613 whole entry): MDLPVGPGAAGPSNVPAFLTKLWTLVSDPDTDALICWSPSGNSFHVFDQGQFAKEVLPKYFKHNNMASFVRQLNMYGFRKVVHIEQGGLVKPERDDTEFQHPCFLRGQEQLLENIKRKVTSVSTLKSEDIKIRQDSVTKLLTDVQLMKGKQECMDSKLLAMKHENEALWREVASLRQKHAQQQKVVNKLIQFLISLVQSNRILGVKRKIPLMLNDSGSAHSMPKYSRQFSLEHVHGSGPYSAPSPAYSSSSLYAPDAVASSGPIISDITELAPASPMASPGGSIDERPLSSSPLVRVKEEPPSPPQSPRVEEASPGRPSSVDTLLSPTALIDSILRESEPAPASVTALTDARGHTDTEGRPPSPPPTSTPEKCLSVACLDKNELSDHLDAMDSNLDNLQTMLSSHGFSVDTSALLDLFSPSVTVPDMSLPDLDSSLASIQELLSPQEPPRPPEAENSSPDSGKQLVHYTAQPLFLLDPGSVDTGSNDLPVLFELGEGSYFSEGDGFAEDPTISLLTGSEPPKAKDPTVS
# Summary of the method: as §1
# SPIC = biological target: T2, SPIC (Homo sapiens, UniProt Q8N5J4 1-248); settings: protein: recombinant; tags: N-terminal GST; dsDNA, one strand shown
# T2 sequence: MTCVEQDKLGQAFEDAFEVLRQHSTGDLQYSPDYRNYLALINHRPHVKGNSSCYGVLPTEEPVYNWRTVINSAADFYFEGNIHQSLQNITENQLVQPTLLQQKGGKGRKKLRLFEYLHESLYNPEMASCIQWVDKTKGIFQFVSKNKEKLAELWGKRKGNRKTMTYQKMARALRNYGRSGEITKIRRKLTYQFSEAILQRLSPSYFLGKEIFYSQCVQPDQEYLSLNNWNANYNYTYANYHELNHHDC
# Summary of the method: as §1
# ELF4 = ELF4 (Homo sapiens, UniProt Q99607 1-663); settings: protein: recombinant; tags: N-terminal GST; dsDNA, one strand shown
# Chain of ELF4 (Q99607 whole entry): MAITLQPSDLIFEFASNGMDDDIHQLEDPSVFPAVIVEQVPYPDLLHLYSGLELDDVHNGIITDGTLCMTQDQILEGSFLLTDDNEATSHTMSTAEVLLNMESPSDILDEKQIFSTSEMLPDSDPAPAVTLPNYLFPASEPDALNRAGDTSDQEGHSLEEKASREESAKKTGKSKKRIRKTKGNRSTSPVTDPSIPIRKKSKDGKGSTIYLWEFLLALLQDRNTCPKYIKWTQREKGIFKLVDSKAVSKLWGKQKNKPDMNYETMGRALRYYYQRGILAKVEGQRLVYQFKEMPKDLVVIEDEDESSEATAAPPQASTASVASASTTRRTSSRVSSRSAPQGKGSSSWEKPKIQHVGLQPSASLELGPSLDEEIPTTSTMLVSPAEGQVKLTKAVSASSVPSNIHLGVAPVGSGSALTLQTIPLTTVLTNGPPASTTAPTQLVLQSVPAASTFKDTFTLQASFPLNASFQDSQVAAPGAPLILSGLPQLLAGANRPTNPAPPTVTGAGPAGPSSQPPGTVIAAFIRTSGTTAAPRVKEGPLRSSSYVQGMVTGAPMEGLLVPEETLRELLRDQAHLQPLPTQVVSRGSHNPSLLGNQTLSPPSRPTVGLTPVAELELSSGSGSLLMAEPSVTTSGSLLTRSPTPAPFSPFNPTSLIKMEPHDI
# Summary of the method: as §1
# ELK4 = biological target: T3, ELK4 (Homo sapiens, UniProt P28324-2 1-405); settings: protein: recombinant; tags: N-terminal GST; dsDNA, one strand shown
# T3 sequence: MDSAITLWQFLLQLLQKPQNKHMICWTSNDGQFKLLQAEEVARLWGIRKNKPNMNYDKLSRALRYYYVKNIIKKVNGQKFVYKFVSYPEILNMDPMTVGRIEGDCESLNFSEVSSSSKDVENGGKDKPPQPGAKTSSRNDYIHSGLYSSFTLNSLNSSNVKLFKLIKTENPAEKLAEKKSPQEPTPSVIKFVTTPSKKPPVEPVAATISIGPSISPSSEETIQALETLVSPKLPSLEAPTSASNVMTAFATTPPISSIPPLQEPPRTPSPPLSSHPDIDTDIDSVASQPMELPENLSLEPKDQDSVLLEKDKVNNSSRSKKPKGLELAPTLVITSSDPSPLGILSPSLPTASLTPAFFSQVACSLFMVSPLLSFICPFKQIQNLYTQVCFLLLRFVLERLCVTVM
# Summary of the method: as §1
# ETV2 = biological target: T4, ETV2 (Homo sapiens, UniProt O00321 1-342); settings: protein: recombinant; tags: N-terminal GST; dsDNA, one strand shown
# T4 sequence: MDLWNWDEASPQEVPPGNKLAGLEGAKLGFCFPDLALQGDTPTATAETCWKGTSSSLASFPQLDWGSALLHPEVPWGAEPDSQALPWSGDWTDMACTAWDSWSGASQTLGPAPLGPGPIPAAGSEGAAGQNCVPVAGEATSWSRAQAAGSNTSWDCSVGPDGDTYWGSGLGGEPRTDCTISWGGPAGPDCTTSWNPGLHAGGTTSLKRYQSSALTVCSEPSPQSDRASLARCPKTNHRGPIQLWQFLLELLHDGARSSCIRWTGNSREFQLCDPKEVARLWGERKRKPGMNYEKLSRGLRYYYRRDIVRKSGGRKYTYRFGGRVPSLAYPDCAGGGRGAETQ
# Summary of the method: as §1
# ELF3 = biological target: T5, ELF3 (Homo sapiens, UniProt P78545 1-371); settings: protein: recombinant; tags: N-terminal GST; dsDNA, one strand shown
# T5 sequence: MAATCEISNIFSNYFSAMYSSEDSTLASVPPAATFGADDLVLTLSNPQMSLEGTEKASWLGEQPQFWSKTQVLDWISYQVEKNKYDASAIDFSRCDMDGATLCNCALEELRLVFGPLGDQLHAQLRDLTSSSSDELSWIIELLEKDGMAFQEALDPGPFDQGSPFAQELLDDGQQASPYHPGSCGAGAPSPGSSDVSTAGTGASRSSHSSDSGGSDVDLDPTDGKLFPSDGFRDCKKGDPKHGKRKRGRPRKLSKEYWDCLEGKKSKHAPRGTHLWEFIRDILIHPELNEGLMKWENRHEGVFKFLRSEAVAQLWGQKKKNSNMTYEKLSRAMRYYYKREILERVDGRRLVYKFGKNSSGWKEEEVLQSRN
# Summary of the method: as §1
# CRX = CRX (Homo sapiens, UniProt O43186 1-299); settings: protein: recombinant; tags: N-terminal GST; dsDNA, one strand shown
# Chain of CRX (O43186 whole entry): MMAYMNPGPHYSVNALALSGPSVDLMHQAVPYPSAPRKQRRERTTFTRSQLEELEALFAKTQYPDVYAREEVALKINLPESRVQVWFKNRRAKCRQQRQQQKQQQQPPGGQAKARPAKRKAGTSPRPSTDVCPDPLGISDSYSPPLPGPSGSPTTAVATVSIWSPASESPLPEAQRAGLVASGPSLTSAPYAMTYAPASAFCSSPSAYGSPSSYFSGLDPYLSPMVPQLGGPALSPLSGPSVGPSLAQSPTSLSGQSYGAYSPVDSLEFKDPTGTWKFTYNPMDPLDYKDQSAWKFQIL
# Summary of the method: as §1
# ETV1 = ETV1 (Homo sapiens, UniProt P50549 1-477); settings: protein: recombinant; tags: N-terminal GST; dsDNA, one strand shown
# Chain of ETV1 (P50549 whole entry): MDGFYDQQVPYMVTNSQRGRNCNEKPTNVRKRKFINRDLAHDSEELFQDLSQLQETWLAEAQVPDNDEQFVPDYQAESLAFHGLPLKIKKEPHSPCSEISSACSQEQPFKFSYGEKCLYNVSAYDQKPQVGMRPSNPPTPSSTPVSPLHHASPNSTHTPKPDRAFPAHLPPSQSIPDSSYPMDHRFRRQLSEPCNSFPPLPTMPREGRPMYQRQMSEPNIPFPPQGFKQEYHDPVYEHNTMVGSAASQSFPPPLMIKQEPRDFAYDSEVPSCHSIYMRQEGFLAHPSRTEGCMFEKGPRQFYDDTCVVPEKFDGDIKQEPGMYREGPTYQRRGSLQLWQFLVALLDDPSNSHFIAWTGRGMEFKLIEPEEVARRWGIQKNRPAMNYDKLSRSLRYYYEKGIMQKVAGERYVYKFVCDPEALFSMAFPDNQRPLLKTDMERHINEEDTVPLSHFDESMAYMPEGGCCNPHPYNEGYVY
# Summary of the method: as §1
# ERF = biological target: T6, ERF (Homo sapiens, UniProt P50548 1-548); settings: protein: recombinant; tags: N-terminal GST; dsDNA, one strand shown
# T6 sequence: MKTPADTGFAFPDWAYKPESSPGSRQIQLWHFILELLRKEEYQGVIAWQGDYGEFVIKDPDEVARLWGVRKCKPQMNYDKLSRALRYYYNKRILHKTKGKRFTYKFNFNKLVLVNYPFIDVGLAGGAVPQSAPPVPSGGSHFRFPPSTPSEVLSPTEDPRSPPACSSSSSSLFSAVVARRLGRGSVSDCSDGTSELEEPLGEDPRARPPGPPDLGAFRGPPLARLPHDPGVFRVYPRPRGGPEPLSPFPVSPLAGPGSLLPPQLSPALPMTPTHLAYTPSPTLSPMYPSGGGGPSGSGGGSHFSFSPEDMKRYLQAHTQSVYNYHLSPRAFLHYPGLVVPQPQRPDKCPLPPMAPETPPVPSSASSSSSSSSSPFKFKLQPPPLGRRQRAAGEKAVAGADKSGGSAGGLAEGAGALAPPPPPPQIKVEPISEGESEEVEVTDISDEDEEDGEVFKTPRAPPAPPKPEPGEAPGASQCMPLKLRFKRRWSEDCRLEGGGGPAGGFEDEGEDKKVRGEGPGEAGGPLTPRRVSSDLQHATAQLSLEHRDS
# Summary of the method: as §1
# ETV3L = biological target: T7, ETV3L (Homo sapiens, UniProt Q6ZN32 1-361); settings: protein: recombinant; tags: N-terminal GST; dsDNA, one strand shown
# T7 sequence: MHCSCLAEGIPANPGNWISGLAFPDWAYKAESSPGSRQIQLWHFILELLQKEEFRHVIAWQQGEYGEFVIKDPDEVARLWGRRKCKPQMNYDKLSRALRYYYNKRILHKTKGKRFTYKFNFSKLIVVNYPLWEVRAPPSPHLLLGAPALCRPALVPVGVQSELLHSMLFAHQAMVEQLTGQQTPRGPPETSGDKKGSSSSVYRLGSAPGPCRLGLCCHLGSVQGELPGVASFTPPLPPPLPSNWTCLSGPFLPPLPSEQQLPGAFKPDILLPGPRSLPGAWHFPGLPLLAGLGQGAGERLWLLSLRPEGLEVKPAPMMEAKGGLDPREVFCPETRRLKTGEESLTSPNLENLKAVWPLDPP
# Summary of the method: as §1
# ETS2 = biological target: T8, ETS2 (Homo sapiens, UniProt P15036 1-469); settings: protein: recombinant; tags: N-terminal GST; dsDNA, one strand shown
# T8 sequence: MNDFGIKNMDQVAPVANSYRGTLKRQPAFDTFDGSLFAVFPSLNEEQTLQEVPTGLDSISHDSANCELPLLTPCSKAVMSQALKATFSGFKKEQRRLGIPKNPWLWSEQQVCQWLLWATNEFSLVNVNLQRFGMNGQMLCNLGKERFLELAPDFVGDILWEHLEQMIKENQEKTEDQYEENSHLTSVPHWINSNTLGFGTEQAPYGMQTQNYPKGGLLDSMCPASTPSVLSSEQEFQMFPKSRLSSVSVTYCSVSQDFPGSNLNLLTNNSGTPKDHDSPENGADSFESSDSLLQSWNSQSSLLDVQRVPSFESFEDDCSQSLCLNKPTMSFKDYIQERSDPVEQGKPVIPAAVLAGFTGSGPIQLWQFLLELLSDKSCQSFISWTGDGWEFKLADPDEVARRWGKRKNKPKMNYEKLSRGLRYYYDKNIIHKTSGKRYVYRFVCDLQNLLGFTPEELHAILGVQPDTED
# Summary of the method: as §1
# SPDEF = biological target: T9, SPDEF (Homo sapiens, UniProt O95238 1-335); settings: protein: recombinant; tags: N-terminal GST; dsDNA, one strand shown
# T9 sequence: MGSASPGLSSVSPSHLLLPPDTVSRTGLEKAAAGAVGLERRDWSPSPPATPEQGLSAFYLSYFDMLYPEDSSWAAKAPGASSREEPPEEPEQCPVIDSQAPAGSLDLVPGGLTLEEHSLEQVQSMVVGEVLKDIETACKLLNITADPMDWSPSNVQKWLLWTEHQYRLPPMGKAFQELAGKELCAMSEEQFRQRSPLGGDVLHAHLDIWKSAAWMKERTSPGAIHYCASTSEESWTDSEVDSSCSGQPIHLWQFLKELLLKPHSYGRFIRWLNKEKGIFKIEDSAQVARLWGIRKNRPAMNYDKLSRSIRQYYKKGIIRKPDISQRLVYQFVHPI
# Summary of the method: as §1
# ETV7 = biological target: T10, ETV7 (Homo sapiens, UniProt Q9Y603 1-341); settings: protein: recombinant; tags: N-terminal GST; dsDNA, one strand shown
# T10 sequence: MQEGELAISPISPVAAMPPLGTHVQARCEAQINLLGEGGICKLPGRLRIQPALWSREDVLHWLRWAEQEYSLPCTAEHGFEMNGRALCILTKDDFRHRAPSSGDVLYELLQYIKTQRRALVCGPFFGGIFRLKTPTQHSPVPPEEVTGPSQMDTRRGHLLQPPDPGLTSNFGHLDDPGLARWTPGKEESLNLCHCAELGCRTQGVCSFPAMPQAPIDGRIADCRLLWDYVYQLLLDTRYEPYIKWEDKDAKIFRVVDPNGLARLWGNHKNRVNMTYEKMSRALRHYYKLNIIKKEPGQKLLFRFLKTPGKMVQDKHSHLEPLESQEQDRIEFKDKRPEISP
# Summary of the method: as §1
# ELF5 = biological target: T11, ELF5 (Homo sapiens, UniProt Q9UKW6-2 1-255); settings: protein: recombinant; tags: N-terminal GST; dsDNA, one strand shown
# T11 sequence: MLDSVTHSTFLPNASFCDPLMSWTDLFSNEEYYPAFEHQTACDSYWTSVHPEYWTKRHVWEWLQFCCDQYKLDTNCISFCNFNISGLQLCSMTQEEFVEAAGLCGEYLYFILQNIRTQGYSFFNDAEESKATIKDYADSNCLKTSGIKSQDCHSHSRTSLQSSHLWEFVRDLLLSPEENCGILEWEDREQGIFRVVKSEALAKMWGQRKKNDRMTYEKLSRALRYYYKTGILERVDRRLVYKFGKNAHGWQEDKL
# Summary of the method: as §1
# ETV3 = biological target: T12, ETV3 (Homo sapiens, UniProt P41162-2 1-143); settings: protein: recombinant; tags: N-terminal GST; dsDNA, one strand shown
# T12 sequence: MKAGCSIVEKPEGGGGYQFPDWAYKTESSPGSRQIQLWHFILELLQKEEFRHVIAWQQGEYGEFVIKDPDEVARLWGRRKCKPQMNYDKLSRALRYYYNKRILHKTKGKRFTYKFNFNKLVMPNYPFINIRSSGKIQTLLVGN
# Summary of the method: as §1
# ETV6 = ETV6 (Homo sapiens, UniProt P41212 1-452); settings: protein: recombinant; tags: N-terminal GST; dsDNA, one strand shown
# Chain of ETV6 (P41212 whole entry): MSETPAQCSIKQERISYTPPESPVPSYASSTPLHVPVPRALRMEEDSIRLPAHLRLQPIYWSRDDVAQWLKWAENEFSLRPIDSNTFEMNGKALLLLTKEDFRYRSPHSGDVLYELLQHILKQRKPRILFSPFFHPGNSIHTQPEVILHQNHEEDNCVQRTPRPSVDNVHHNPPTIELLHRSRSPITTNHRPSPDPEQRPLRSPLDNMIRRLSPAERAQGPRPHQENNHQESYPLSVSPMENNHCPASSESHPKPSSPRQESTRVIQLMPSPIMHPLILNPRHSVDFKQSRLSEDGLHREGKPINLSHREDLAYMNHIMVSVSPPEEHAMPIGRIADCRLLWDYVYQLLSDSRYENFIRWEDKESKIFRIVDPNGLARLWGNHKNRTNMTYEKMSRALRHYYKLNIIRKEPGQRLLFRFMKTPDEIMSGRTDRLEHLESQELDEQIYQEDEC
# Summary of the method: as §1
sequence,measurement,setting,value
CTAACG,binding signal,FEV,"1.19 fold enrichment (6-mer frequency, TF over GST control)"
same,binding signal,ETV5,"1.19 fold enrichment (6-mer frequency, TF over GST control)"
same,binding signal,HSF1,"1.09 fold enrichment (6-mer frequency, TF over GST control)"
same,binding signal,SPIC,"1.04 fold enrichment (6-mer frequency, TF over GST control)"
same,binding signal,ELF4,"1.17 fold enrichment (6-mer frequency, TF over GST control)"
same,binding signal,ELK4,"1.19 fold enrichment (6-mer frequency, TF over GST control)"
same,binding signal,ETV2,"1.01 fold enrichment (6-mer frequency, TF over GST control)"
same,binding signal,ELF3,"1.18 fold enrichment (6-mer frequency, TF over GST control)"
same,binding signal,CRX,"1.1 fold enrichment (6-mer frequency, TF over GST control)"
same,binding signal,ETV1,"1.11 fold enrichment (6-mer frequency, TF over GST control)"
same,binding signal,ERF,"1.23 fold enrichment (6-mer frequency, TF over GST control)"
same,binding signal,ETV3L,"1.25 fold enrichment (6-mer frequency, TF over GST control)"
same,binding signal,ETS2,"1.15 fold enrichment (6-mer frequency, TF over GST control)"
same,binding signal,SPDEF,"1.16 fold enrichment (6-mer frequency, TF over GST control)"
same,binding signal,ETV7,"1.26 fold enrichment (6-mer frequency, TF over GST control)"
same,binding signal,ELF5,"1.12 fold enrichment (6-mer frequency, TF over GST control)"
same,binding signal,ETV3,"1.17 fold enrichment (6-mer frequency, TF over GST control)"
same,binding signal,ETV6,"1.16 fold enrichment (6-mer frequency, TF over GST control)"
